Among all 39,000 compounds or so, about 3,300 (8.5%) were called active. The list comes from a sample in which actives are over-represented; it also holds similar structures and randomly drawn compounds.
Each compound was assayed on HepG2 (assay: cytotoxicity call (relative viability < 0.9)). Conditions: 10 µM.

Which cytotoxicity call does the source give for `C[C@@H]1CN([C@H](C)CO)C(=O)c2cc(NC(=O)Nc3cccc4ccccc34)ccc2O[C@H]1CN(C)C(=O)Nc1ccccc1` here?
The cytotoxicity call was “inactive”.

With `C[C@@H]1CN([C@@H](C)CO)C(=O)c2cc(NC(=O)CCCCCC(=O)Nc3ccccc3N)ccc2O[C@H]1CN(C)CC1CCCCC1` as the compound, how does the cytotoxicity call read?
The cytotoxicity call was “inactive”.

How did the cytotoxicity call turn out when `COc1ccc(CCNC(=O)[C@@H]2c3ccccc3C(=O)N(Cc3ccccc3OC)[C@H]2c2ccc(CO)cc2)cc1` was run?
Its cytotoxicity call is “inactive”.

For `C[C@@H]1CN([C@@H](C)CO)C(=O)Cc2cc(NC(=O)Nc3ccc4c(c3)OCO4)ccc2O[C@@H]1CN(C)Cc1ccc(C(F)(F)F)cc1`, which cytotoxicity call is on record?
Its cytotoxicity call is “inactive”.

Which cytotoxicity call does the source give for `C[C@H](CO)N1C[C@H](C)[C@@H](CN(C)Cc2ccccc2)OCCCC[C@H](C)Oc2ccc(NC(=O)Nc3ccccc3)cc2C1=O` here?
The cytotoxicity call was “inactive”.

Which cytotoxicity call does the source give for `Cc1noc(C)c1S(=O)(=O)N(C)C[C@@H]1OCCCC[C@@H](C)Oc2ccc(NC(=O)Nc3cccc4ccccc34)cc2C(=O)N([C@@H](C)CO)C[C@H]1C` here?
Its cytotoxicity call is “inactive”.

Which cytotoxicity call does the source give for `C[C@@H]1CN([C@H](C)CO)C(=O)Cc2cc(NC(=O)C3CCCCC3)ccc2O[C@H]1CN(C)Cc1ccc(C(F)(F)F)cc1` here?
The cytotoxicity call was “inactive”.

For `C=CCC[C@H](Cc1ccc(F)cc1)C(=O)OC[C@@H]1CCCN1C(=O)[C@H](CC=C)CC(=O)N(CCO)Cc1ccccc1`, which cytotoxicity call is on record?
Its cytotoxicity call is “inactive”.

Which cytotoxicity call does the source give for `Cc1ccc(S(=O)(=O)N(C)C[C@H]2Oc3ncc(C#CCC(C)C)cc3C(=O)N([C@@H](C)CO)C[C@@H]2C)cc1` here?
The cytotoxicity call was “inactive”.

Which cytotoxicity call does the source give for `CCCOc1cc(N)ccc1C(=O)OCCN(CC)CC.Cl` here?
Its cytotoxicity call is “inactive”.

Which cytotoxicity call does the source give for `C[C@@H]1CN([C@@H](C)CO)C(=O)Cc2cc(NC(=O)Nc3ccc(F)cc3)ccc2O[C@H]1CN(C)Cc1ccc(Cl)c(Cl)c1` here?
The cytotoxicity call was “active”.

`COc1ccc(S(=O)(=O)N(C)C[C@@H]2Oc3ncc(C#Cc4ccc(OC)c(OC)c4)cc3C(=O)N([C@H](C)CO)C[C@@H]2C)cc1` was tested. Which cytotoxicity call did it give?
Its cytotoxicity call is “active”.

Which cytotoxicity call does the source give for `COc1ccc(cc1)S(=O)(=O)N1C[C@]2(C1)CN([C@@H](CO)c1c2c2ccc(cc2n1C)OC)C(=O)c1cccnc1` here?
Its cytotoxicity call is “inactive”.

How did the cytotoxicity call turn out when `COc1ccc(S(=O)(=O)Nc2ccc3c(c2)C(=O)N([C@@H](C)CO)C[C@@H](C)[C@@H](CN(C)C(=O)Nc2ccc(C(F)(F)F)cc2)OCCCC[C@H](C)O3)cc1` was run?
Its cytotoxicity call is “inactive”.

Which cytotoxicity call does the source give for `C[C@H](CO)N1C[C@H](C)[C@H](CN(C)Cc2ccc(C(=O)Nc3ccccc3N)cc2)Oc2c(NS(=O)(=O)c3cn(C)cn3)cccc2C1=O` here?
The cytotoxicity call was “inactive”.

How did the cytotoxicity call turn out when `CC(C)N1C[C@H](C)[C@@H](CN(C)Cc2ccc(Oc3ccccc3)cc2)Oc2c(C(=O)Nc3ccncc3)cccc2C1=O` was run?
The cytotoxicity call was “inactive”.

Which cytotoxicity call does the source give for `C[C@@H]1CN([C@@H](C)CO)C(=O)c2cc(NS(=O)(=O)c3cn(C)cn3)ccc2O[C@@H]1CN(C)C(=O)NC1CCCCC1` here?
Its cytotoxicity call is “inactive”.

`C[C@@H]1CCCCO[C@@H](CN(C)Cc2ccc3c(c2)OCO3)[C@@H](C)CN([C@@H](C)CO)C(=O)c2cc(NS(=O)(=O)c3cccs3)ccc2O1` was tested. Which cytotoxicity call did it give?
The cytotoxicity call was “inactive”.

With `NC(=O)CSc1nc(N)cc(N)n1` as the compound, how does the cytotoxicity call read?
The cytotoxicity call was “inactive”.

`C[C@H]1CN([C@@H](C)CO)C(=O)Cc2cc(NC(=O)Nc3cc(Cl)cc(Cl)c3)ccc2O[C@H]1CN(C)S(=O)(=O)c1ccc(Oc2ccccc2)cc1` was tested. Which cytotoxicity call did it give?
The cytotoxicity call was “active”.

Which cytotoxicity call does the source give for `COCC#Cc1cnc2c(c1)C(=O)N([C@@H](C)CO)C[C@H](C)[C@H](CN(C)C(=O)c1cnccn1)O2` here?
Its cytotoxicity call is “inactive”.

How did the cytotoxicity call turn out when `O=C(C[C@@H]1C[C@@H]2c3cc(NC(=O)c4ccc5c(c4)OCO5)ccc3O[C@@H]2[C@@H](CO)O1)NCc1ccc(Oc2ccccc2)cc1` was run?
Its cytotoxicity call is “inactive”.

With `C[C@@H]1CCCCO[C@H](CN(C)Cc2ccc(C(F)(F)F)cc2)[C@@H](C)CN([C@@H](C)CO)C(=O)c2cc(NS(=O)(=O)c3ccccc3)ccc2O1` as the compound, how does the cytotoxicity call read?
The cytotoxicity call was “inactive”.

`C[C@@]1(NC(=O)Cc2ccc(S(=O)(=O)N3CCOCC3)s2)CCS(=O)(=O)C1` was tested. Which cytotoxicity call did it give?
Its cytotoxicity call is “inactive”.

How did the cytotoxicity call turn out when `C[C@@H]1CN([C@H](C)CO)C(=O)c2cc(NC(=O)Nc3cccc4ccccc34)ccc2O[C@@H]1CN(C)Cc1ccccc1` was run?
The cytotoxicity call was “active”.

`O=C(O)COCC(=O)NCc1ccco1` was tested. Which cytotoxicity call did it give?
Its cytotoxicity call is “inactive”.

How did the cytotoxicity call turn out when `C[C@H]1CN([C@@H](C)CO)C(=O)c2cc(C#CCN(C)C)cnc2O[C@@H]1CN(C)Cc1ccc(C(=O)O)cc1` was run?
The cytotoxicity call was “inactive”.

`Cc1ccc(S(=O)(=O)Nc2ccc3c(c2)C(=O)N([C@@H](C)CO)C[C@@H](C)[C@@H](CN(C)C(=O)Nc2ccc(C(F)(F)F)cc2)OCCCC[C@H](C)O3)cc1` was tested. Which cytotoxicity call did it give?
The cytotoxicity call was “inactive”.

With `Cc1noc(C)c1NC(=O)N(C)C[C@@H]1Oc2ccc(NC(=O)c3ccncc3)cc2C(=O)N([C@H](C)CO)C[C@H]1C` as the compound, how does the cytotoxicity call read?
The cytotoxicity call was “inactive”.

For `C=CCOC(=O)[C@@H]1[C@@H]2C=C[C@]3(O2)[C@H](C(=O)N(CC=C)Cc2ccccc2)N(c2cccc(Cl)c2CO)C(=O)[C@@H]13`, which cytotoxicity call is on record?
Its cytotoxicity call is “inactive”.

How did the cytotoxicity call turn out when `COc1ccc(CN(C)C[C@H]2OCCCC[C@@H](C)Oc3ccc(NC(=O)Nc4ccc(F)cc4)cc3C(=O)N([C@@H](C)CO)C[C@H]2C)cc1` was run?
The cytotoxicity call was “inactive”.

`O=C(Nc1cc(Cl)ccc1Cl)c1cc(Cl)ccc1NS(=O)(=O)c1ccc(Cl)c([N+](=O)[O-])c1` was tested. Which cytotoxicity call did it give?
The cytotoxicity call was “active”.

Which cytotoxicity call does the source give for `C[C@H](CO)N1C[C@H](C)[C@H](CN(C)S(=O)(=O)c2ccc(Cl)cc2)Oc2ccc(N(C)C)cc2CC1=O` here?
Its cytotoxicity call is “active”.

Which cytotoxicity call does the source give for `C[C@@H]1CN([C@H](C)CO)S(=O)(=O)c2ccc(C#Cc3ccccc3F)cc2O[C@@H]1CN(C)CC1CC1` here?
Its cytotoxicity call is “inactive”.

How did the cytotoxicity call turn out when `COc1ccc(S(=O)(=O)N(C)C[C@H]2OCCCC[C@@H](C)Oc3ccc(NS(=O)(=O)c4cn(C)cn4)cc3C(=O)N([C@H](C)CO)C[C@H]2C)cc1` was run?
The cytotoxicity call was “active”.

Which cytotoxicity call does the source give for `NCC[C@@H](Cc1ccccc1)c1ccc2c(c1)OCO2` here?
Its cytotoxicity call is “inactive”.

With `Cc1ccccc1S(=O)(=O)N1C[C@@H](O)COC[C@H]2O[C@@H](CC(=O)N3CCC(Cc4ccccc4)CC3)CC[C@@H]21` as the compound, how does the cytotoxicity call read?
Its cytotoxicity call is “inactive”.

Which cytotoxicity call does the source give for `C[C@@H]1CN([C@@H](C)CO)S(=O)(=O)c2ccc(-c3ccc(F)cc3)cc2O[C@H]1CN(C)C(=O)C1CCOCC1` here?
Its cytotoxicity call is “inactive”.

Which cytotoxicity call does the source give for `CCC(C)C(=O)OC1CC(O)C=C2C=CC(C)C(CCC(O)CC(O)CC(=O)[O-])C21.[Na+]` (stereo unspecified) here?
The cytotoxicity call was “inactive”.

`C[C@@H]1CCCCO[C@@H](CN(C)CC2CCCCC2)[C@@H](C)CN([C@@H](C)CO)C(=O)c2cc(NC(=O)Cc3ccccc3)ccc2O1` was tested. Which cytotoxicity call did it give?
The cytotoxicity call was “inactive”.

For `COc1cc(OC)nc(N=CNO)n1`, which cytotoxicity call is on record?
The cytotoxicity call was “inactive”.

Which cytotoxicity call does the source give for `CO[C@H]1CN(C)C(=O)c2cc(NS(=O)(=O)CC(F)(F)F)ccc2OC[C@@H](C)N(Cc2ccccn2)C[C@@H]1C` here?
Its cytotoxicity call is “inactive”.

For `C[C@@H]1CN([C@H](C)CO)C(=O)c2cccc(NC(=O)CCCCCC(=O)Nc3ccccc3N)c2O[C@H]1CN(C)Cc1ccccc1`, which cytotoxicity call is on record?
Its cytotoxicity call is “inactive”.

Which cytotoxicity call does the source give for `C[C@@H]1CN([C@@H](C)CO)C(=O)Cc2cc(NS(=O)(=O)c3ccccc3)ccc2O[C@@H]1CN(C)S(C)(=O)=O` here?
Its cytotoxicity call is “inactive”.

For `CC[C@@H](C)c1ccc(NC(=O)c2ccc(N(CC)CC)cc2)cc1`, which cytotoxicity call is on record?
Its cytotoxicity call is “inactive”.

How did the cytotoxicity call turn out when `CNC[C@@H]1Oc2ccc(NC(=O)Cn3cnnn3)cc2C(=O)N([C@@H](C)CO)C[C@H]1C` was run?
The cytotoxicity call was “inactive”.

How did the cytotoxicity call turn out when `C[C@@H]1CN([C@@H](C)CO)C(=O)c2cc(NC(=O)Nc3cccc4ccccc34)ccc2O[C@@H](C)CCCCO[C@H]1CN(C)Cc1ccc2c(c1)OCO2` was run?
Its cytotoxicity call is “active”.

`CCS(=O)(=O)CCn1c([N+](=O)[O-])cnc1C` [listing 1 of 2 here] was tested. Which cytotoxicity call did it give?
The cytotoxicity call was “inactive”.

`COc1ccc(NC(=O)N(C)C[C@@H]2OCc3cnnn3CCCC(=O)N([C@H](C)CO)C[C@H]2C)c(OC)c1` was tested. Which cytotoxicity call did it give?
Its cytotoxicity call is “inactive”.

With `C[C@H](CO)N1C[C@H](C)[C@@H](CN(C)Cc2ccccc2)OCc2ccccc2-c2c(n(C)c3ccccc23)C1=O` as the compound, how does the cytotoxicity call read?
Its cytotoxicity call is “active”.

How did the cytotoxicity call turn out when `C[C@@H]1CN([C@@H](C)CO)C(=O)c2cccc(NC(=O)CCCCCC(=O)Nc3ccccc3N)c2O[C@H]1CN(C)Cc1ccc(Cl)c(Cl)c1` was run?
The cytotoxicity call was “inactive”.

For `C[C@@H]1CN([C@@H](C)CO)C(=O)c2cc(NC(=O)Nc3ccccc3)ccc2O[C@@H](C)CCCCO[C@H]1CN(C)Cc1ccc2c(c1)OCO2`, which cytotoxicity call is on record?
The cytotoxicity call was “inactive”.

For `C[C@H]1CN([C@@H](C)CO)C(=O)c2cccc(NC(=O)NC3CCCCC3)c2O[C@H]1CN(C)C(=O)Nc1cccc2ccccc12`, which cytotoxicity call is on record?
Its cytotoxicity call is “inactive”.

With `C[C@@H]1CN([C@H](C)CO)S(=O)(=O)c2ccc(C#CC3(O)CCCC3)cc2O[C@@H]1CN(C)C(=O)c1cccnc1` as the compound, how does the cytotoxicity call read?
The cytotoxicity call was “inactive”.

With `CCOCc1c[nH]c(=O)[nH]c1=O` as the compound, how does the cytotoxicity call read?
The cytotoxicity call was “inactive”.

Which cytotoxicity call does the source give for `CCS(=O)(=O)CCn1c([N+](=O)[O-])cnc1C` [listing 2 of 2 here] here?
Its cytotoxicity call is “active”.

— the antibiotic and cytotoxicity screens of Wong et al. (2023)
